Measured values from publication PMC5540273 (PLoS ONE, 2017).
Several values for one entry are separate records, joined by “and”; a condition that tells them apart may be missing. Equal values may be shown once. Read-outs that look alike come from different tables or passages of the source.

Experiments:
SRMS = settings: concentration: 1 μM, replicates: in singlicate, n = 1
SRPK1 = settings: concentration: 1 μM, replicates: in singlicate, n = 1
SRPK2 = settings: concentration: 1 μM, replicates: in singlicate, n = 1
SRPK3 = settings: concentration: 1 μM, replicates: in singlicate, n = 1
STK16 = settings: concentration: 1 μM, replicates: in singlicate, n = 1
STK33 = settings: concentration: 1 μM, replicates: in singlicate, n = 1
STK35 = settings: concentration: 1 μM, replicates: in singlicate; n = 1
STK36 = settings: concentration: 1 μM, replicates: in singlicate, n = 1
STK39 = settings: concentration: 1 μM, replicates: in singlicate, n = 1
SYK = settings: concentration: 1 μM, replicates: in singlicate, n = 1
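Note: KINOMEscan kinase panel screen.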

Row | SMILES | %Inh (SRMS) [%] | %Inh (SRPK1) [%] | %Inh (SRPK2) [%] | %Inh (SRPK3) [%] | %Inh (STK16) [%] | %Inh (STK33) [%] | %Inh (STK35) [%] | %Inh (STK36) [%] | %Inh (STK39) [%] | %Inh (SYK) [%] | %Inh (SRMS; 1 µM) | %Inh (SRPK1; 1 µM) | %Inh (SRPK2; 1 µM) | %Inh (SRPK3; 1 µM) | %Inh (STK16; 1 µM) | %Inh (STK33; 1 µM) | %Inh (STK36; 1 µM) | %Inh (STK39; 1 µM) | %Inh (SYK; 1 µM)
1 | FC(F)(F)c1ccc(-c2cc(-c3c[nH]nc3-c3ccccn3)ccn2)cc1 [GW599550] | 0 | 24 | 13 | 2 | 10 | 0 | 0 | 0 | 0 | 44 |  |  |  |  |  |  |  |  | 
2 | Cl.c1ccc(Cn2ccc3cc(Nc4ncnc5ccccc45)ccc32)cc1 [GW275568] | 15 | 11 | 0 | 0 | 19 | 0 | 0 | 20 | 18 | 26 |  |  |  |  |  |  |  |  | 
3 | Fc1cccc(COc2ccc(Nc3ncnc4cc[nH]c34)cc2Cl)c1 | 0 | 8 | 7 | 33 | 20 | 15 | 0 | 33 | 9 | 32 |  |  |  |  |  |  |  |  | 
4 | O=C(c1ccc(-c2cc(-c3c[nH]nc3-c3ccccn3)ccn2)cc1)N1CCCC1 [GW792479] | 0 | 0 | 64 | 26 | 16 | 0 | 0 | 0 | 0 | 20 |  |  |  |  |  |  |  |  | 
5 | Cc1cccc(-c2nc(Nc3ccc4[nH]nnc4c3)c3ccccc3n2)n1 [GW867587] | 10 | 0 | 0 | 7 | 0 | 0 | 0 | 0 | 0 | 0 |  |  |  |  |  |  |  |  | 
6 | CN1c2ccc(-c3ccc(C(=O)NCCO)cc3)cc2-c2[nH]ncc2S1(=O)=O | 0 | 12 | 5 | 1 | 2 | 9 | 26 | 30 | 13 | 41 |  |  |  |  |  |  |  |  | 
7 | CNc1nccc(-c2c(-c3ccc(F)cc3)ncn2CCCN2CCOCC2)n1 [SB-222516] | 0 | 19 | 0 | 0 | 0 | 21 | 0 | 0 | 8 | 0 |  |  |  |  |  |  |  |  | 
8 | Clc1cc(Nc2ncnc3cc[nH]c23)ccc1OCc1ccccn1 | 0 | 0 | 0 | 19 | 35 | 9 | 0 | 12 | 8 | 8 |  |  |  |  |  |  |  |  | 
9 | Cn1ccc2ncnc(Oc3ccc(NC(=O)Nc4cccnc4)c(Cl)c3)c21 | 0 | 12 | 0 | 0 | 3 | 0 | 6 | 13 | 0 | 0 |  |  |  |  |  |  |  |  | 
10 | COc1ccc(-c2nc3n(c2-c2ccncc2)CCC3)cc1 [SKF-104493] |  |  |  |  |  |  | 0 |  |  |  | 12% and 13% | 0% and 1% | 16% and 0% | 35% and 0% | 21% and 9% | 0% and 8% | 35% and 43% | 0% and 16% | 1% and 48%
11 | Cc1cc(N2CCC(NS(=O)(=O)c3ccc(F)cc3)CC2)nc(Nc2cccc(C#N)c2)n1.O=C(O)C(F)(F)F [GSK1653537] | 0 | 15 | 0 | 18 | 0 | 0 | 0 | 0 | 1 | 19 |  |  |  |  |  |  |  |  | 
12 | NC(=O)c1sc(-n2cnc3ccccc32)cc1OCc1ccccc1F [GSK1024306] | 0 | 50 | 0 | 16 | 0 | 0 | 0 | 0 | 4 | 7 |  |  |  |  |  |  |  |  | 
13 | CCCc1ccc(S(=O)(=O)NC2CCN(c3ccnc(Nc4ccc(OC)cc4)n3)C2)cc1 (centres unmarked) [GSK1379737] | 0 | 28 | 28 | 0 | 1 | 0 | 0 | 15 | 17 | 18 |  |  |  |  |  |  |  |  | 
14 | CC(C)(C)c1ccc(-n2cnc3c(N)ncnc32)cc1 [SKF-97263] | 14 | 29 | 0 | 31 | 0 | 0 | 11 | 11 | 0 | 0 |  |  |  |  |  |  |  |  | 
15 | O=C(NCCCN1CCCC1=O)c1cnc(NCc2cc(Cl)ccc2Cl)nc1NC1CCNCC1 | 0 | 21 | 0 | 4 | 0 | 0 | 0 | 0 | 0 | 8 |  |  |  |  |  |  |  |  | 
16 | CN1CCC(n2cnc(-c3ccc(F)cc3)c2-c2ccnc(NC3CCNCC3)n2)CC1 [SB-229482] | 28 | 0 | 27 | 16 | 12 | 0 | 0 | 24 | 47 | 0 |  |  |  |  |  |  |  |  | 
17 | COc1ccc(NC(=O)Nc2ccc(C)c(-c3ccc(C(=O)Nc4ccncc4)cc3)c2)cc1 [GSK1398475] | 0 | 0 | 0 | 0 | 0 | 0 | 0 | 0 | 0 | 0 |  |  |  |  |  |  |  |  | 

Row | SMILES | %Inh (SRMS) [%] | %Inh (SRPK1) [%] | %Inh (SRPK2) [%] | %Inh (SRPK3) [%] | %Inh (STK16) [%] | %Inh (STK33) [%] | %Inh (STK35) [%] | %Inh (STK36) [%] | %Inh (STK39) [%] | %Inh (SYK) [%] | %Inh (SRMS; 1 µM) | %Inh (SRPK1; 1 µM) | %Inh (SRPK2; 1 µM) | %Inh (SRPK3; 1 µM) | %Inh (STK16; 1 µM) | %Inh (STK33; 1 µM) | %Inh (STK36; 1 µM) | %Inh (STK39; 1 µM) | %Inh (SYK; 1 µM)
18 | COc1ccc(NC(=O)c2ccc(-c3cc(-c4nnc(C)o4)ccc3C)cc2)cc1 [GW595885] | 0 | 0 | 0 | 8 | 7 | 0 | 0 | 0 | 21 | 27 |  |  |  |  |  |  |  |  | 
19 | Cl.O=S(=O)(c1cccc(F)c1)c1ccc(Nc2ncnc3cc(Br)sc23)cc1Cl [GSK306886] | 0 | 100 | 0 | 0 | 25 | 0 | 0 | 0 | 1 | 5 |  |  |  |  |  |  |  |  | 
20 | Cl.c1ccc(Cn2ncc3cc(Nc4ncnc5ccccc45)ccc32)cc1 [GW273749] | 0 | 16 | 0 | 0 | 40 | 0 | 0 | 0 | 0 | 18 |  |  |  |  |  |  |  |  | 
21 | Nc1nc(-c2ccc3c(N)n[nH]c3c2)cc(N2CCCCC2)n1 [GSK2228768] | 0 | 45 | 0 | 0 | 5 | 0 | 0 | 0 | 0 | 8 |  |  |  |  |  |  |  |  | 
22 | O=C(Nc1n[nH]c2nc(-c3ccco3)c(Br)cc12)c1ccc(CN2CCCC2)cc1.O=C(O)[C@H](O)[C@@H](O)C(=O)O [SB-742352] | 0 | 2 | 0 | 26 | 0 | 0 | 26 | 54 | 0 | 10 |  |  |  |  |  |  |  |  | 
23 | Cn1ccc2ncnc(Nc3ccc(Oc4cccc(Cl)c4)c(Cl)c3)c21 | 0 | 20 | 0 | 0 | 0 | 26 | 0 | 6 | 0 | 4 |  |  |  |  |  |  |  |  | 
24 | Fc1cccc(COc2ccc(Nc3ncnc4sc(-c5ccc[nH]5)cc34)cc2Cl)c1 [GW707818] | 14 | 19 | 3 | 0 | 26 | 8 | 0 | 0 | 9 | 13 |  |  |  |  |  |  |  |  | 
25 | CCc1nc(-c2cccc(C)c2)c(-c2ccnc(NC(=O)c3ccccc3)c2)s1 | 0 | 0 | 0 | 0 | 6 | 12 | 0 |  | 0 | 0 |  |  |  |  |  |  |  |  | 
26 | Clc1cccc(-c2nc(Nc3ccncc3)c3ccccc3n2)c1 [GW873004] | 2 |  | 43 | 0 | 0 | 26 | 0 | 3 | 0 | 33 |  |  |  |  |  |  |  |  | 
27 | CSc1nn2c(=O)cc(N3CCOCC3)nc2n1Cc1cccc(Cl)c1Cl [GSK2347225] | 0 | 13 | 0 | 0 | 14 | 3 | 65 | 28 | 0 | 30 |  |  |  |  |  |  |  |  | 
28 | FC(F)(F)c1cc(Nc2nccc(-c3c(-c4ccc(Cl)cc4)nn4ncccc34)n2)ccc1Cl [GW829351] | 27 | 0 | 7 | 4 | 0 | 0 | 0 | 21 | 0 | 2 |  |  |  |  |  |  |  |  | 
29 | COc1ccc(-c2oc3ncnc(N)c3c2-c2ccc(OC)cc2)cc1 [SB-589132] | 6 | 30 | 53 | 0 | 57 | 0 | 0 | 0 | 24 | 20 |  |  |  |  |  |  |  |  | 
30 | C[C@@H]1CCN(C(=O)CO)C[C@@H]1N(C)c1ncnc2[nH]ccc12 | 0 | 24 | 0 | 0 | 0 | 2 | 4 | 0 | 0 | 3 |  |  |  |  |  |  |  |  | 
31 | Cc1ccc(C)c(NC(=O)NCCNc2ccnc(Nc3ccc(F)cc3)n2)c1 [GSK1379878] | 0 | 0 | 0 | 0 | 100 | 0 | 0 | 0 | 0 | 17 |  |  |  |  |  |  |  |  | 
32 | COc1cc2ncnc(Nc3ccc(OCc4ccccc4Br)c(Cl)c3)c2cc1OC.Cl [GI261590] | 0 | 0 | 32 | 5 | 6 | 0 | 18 | 0 | 7 | 33 |  |  |  |  |  |  |  |  | 
33 | COc1ccc(Nc2nccc(N3CCC(NC(=O)Nc4ccc5c(c4)OCO5)C3)n2)cc1 (centres unmarked) [GSK1379745] | 0 | 29 | 3 | 17 | 0 | 3 | 8 | 0 | 17 | 40 |  |  |  |  |  |  |  |  | 
34 | COc1ccc(Nc2nccc(N3CCC(NC(=O)c4cccc(NC(C)=O)c4)C3)n2)cc1 (centres unmarked) [GSK1379732] | 9 | 18 | 61 | 0 | 11 | 2 | 0 | 0 | 15 | 18 |  |  |  |  |  |  |  |  | 
